Source: PubChem
Only some compounds are listed: those with a hit (about 2.4% of all), similar ones and a draw of the others.
CHRM1 antagonist: human CHRM1 antagonism. P11229. CHO-K1 hM1, Fluo-8 calcium fluorescence, ACh EC80 antagonist. inhibition, % at 3 µM. actives 1.3% (n = 360,000). AID 588852;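 active = percent inhibition above its own plate's cutoff, namely the mean of that plate's compound wells plus 3 SD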;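 note: peak over basal fluorescence ratio during 140 s after agonist addition; 0% = ACh EC80 plus DMSO and 100% = DMSO alone without agonist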
Target sequence (P11229 whole entry, looked up): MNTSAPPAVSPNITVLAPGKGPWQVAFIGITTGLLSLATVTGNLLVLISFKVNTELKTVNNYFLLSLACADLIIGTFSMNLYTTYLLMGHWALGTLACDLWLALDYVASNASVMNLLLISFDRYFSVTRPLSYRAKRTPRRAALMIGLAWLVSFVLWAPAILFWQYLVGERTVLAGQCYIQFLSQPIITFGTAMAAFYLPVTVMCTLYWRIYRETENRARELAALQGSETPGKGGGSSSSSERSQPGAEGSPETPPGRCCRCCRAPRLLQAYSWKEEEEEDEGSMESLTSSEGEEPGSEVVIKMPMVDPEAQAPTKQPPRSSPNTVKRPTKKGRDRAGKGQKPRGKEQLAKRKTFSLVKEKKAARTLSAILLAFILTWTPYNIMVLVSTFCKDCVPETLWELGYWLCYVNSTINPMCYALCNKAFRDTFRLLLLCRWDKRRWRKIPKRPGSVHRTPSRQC
M1 PAM: potentiates human M1 receptor response to acetylcholine. P11229. CHO-K1 hM1, Fluo-8 calcium fluorescence, ACh EC20; 0% = ACh EC20, 100% = maximal ACh. activation, % at 3 µM. actives 0.088% (n = 360,000). AID 588819; in the data active = activation above about 19%, passing the limit was not always enough
CHO-K1 Ca ag: M1 agonist counterscreen hit in parental CHO-K1 cells | AID 602248 | activation, % at 3 µM | actives 0.48% (n = 360,000) | Fluo-8 calcium fluorescence; scaled to maximal ATP response, vehicle zero; in the data active = activation above about 15%;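 note: untransfected CHO-K1 host cells lacking M1 receptor as counterscreen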
CHRM1 agonist: activates human CHRM1 receptor. P11229. actives 0.33% (n = 360,000). AID 588814. CHO-K1 hM1, Fluo-8 calcium fluorescence, agonist mode; 0% DMSO, 100% acetylcholine EC100. activation, % at 3 µM;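 active = activation above the run's mean compound activation plus 3 SD, cut at about 16% in these data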;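 note: peak over basal fluorescence ratio within a 140 s kinetic read after compound addition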
CHO-K1 Ca antag: counter-screen for M1 antagonists: effect in parental CHO-K1 cells | ATP-induced calcium, Fluo-8 fluorescence | inhibition, % at 3 µM | AID 602250 | actives 0.6% (n = 360,000);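 active = inhibition above a per-plate cutoff, the plate's mean sample inhibition plus 3 SD, cut at about 24% in these data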;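 note: 0% = DMSO plus EC80 ATP and 100% = DMSO alone without ATP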
CHO-K1 Ca PAM: M1 PAM counterscreen hit in parental CHO-K1 cells. ATP EC20, Fluo-8 calcium fluorescence; 0% at ATP EC20, 100% at ATP max. activation, % at 3 µM. actives 0.02% (n = 360,000);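 active = activation above the run cutoff, the mean activation of all test compounds plus 3 SD, cut at about 40% in these data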;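 note: peak over basal fluorescence ratio in a 140 s read after ATP addition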
Active calls of the source: *; . = no result shown.

SMILES | CHRM1 antagonist | M1 PAM | CHO-K1 Ca ag | CHRM1 agonist | CHO-K1 Ca antag | CHO-K1 Ca PAM
CC(=O)c1ccc(OCc2cc(C(=O)N3CCC(Oc4ccccc4C)CC3)no2)cc1 | 0 | -6 | 2 | -2 | -12 | -15
S=c1nc2c(n[nH]1)c1ccccc1n2CCc1ccccc1 | -18 | 11 | 0 | 20* | -1 | 18
O=C(c1ccc(-c2ccccc2)cc1)C1CCCN(Cc2ccncc2)C1 (stereo not given) | 11 | -16 | 8 | -13 | 1 | 15
O=C(NCCN1CCN(c2ccccc2)CC1)C1CCN(S(=O)(=O)c2cccc3nsnc23)CC1 | 4 | 2 | 1 | -6 | 7 | -17
CCOC(=O)C1=C(O)CSC1=Nc1ccc(Cl)cc1 | 2 | 9 | -1 | -2 | 27* | -6
Cc1cccc(C)c1OCc1cc(C(=O)N2CCC(c3ccncc3)CC2)no1 | 29* | -14 | 11 | -1 | 10 | 6
O=C(NCc1ccccn1)C(=O)NCC1OCCN1S(=O)(=O)c1ccc(F)cc1 (stereo not given) | -18 | 18 | 2 | -1 | -1 | -6
CN(C)CCCN(Cc1ccccc1)C(=S)Nc1cccc(C(F)(F)F)c1 | 7 | -5 | 2 | -6 | 4 | 4
Cc1cc(C)c(NS(=O)(=O)c2ccc3c(c2)n(C)c(=O)n3C)c(C)c1 | -11 | 2 | 0 | -1 | -17 | 5
Cn1c(CCN2CCCCC2)nc2cc(NC(=O)COc3ccc(Cl)cc3)ccc21 | 10 | -12 | 0 | -5 | -6 | 17
O=C1NC[C@H](CCCCN2C[C@H](Cc3ccccc3)N(Cc3ccccc3)C(=O)C2=O)N(CC2CCCCC2)C1=O | . | . | 0 | . | -5 | -4
O=C1C(=O)N(CCN2CCOCC2)C(c2cccnc2)/C1=C(/O)c1ccc(Cl)cc1 (stereo not given) | -14 | 14 | 0 | -7 | 2 | 8
FC(F)(F)c1cccc(NC(=S)NC2CCCC2)c1 | 18 | -14 | 9 | -4 | 25* | -16
O=C(N/N=C/c1ccc(O)cc1O)c1ccc(CN2C(=O)c3cccc4cccc2c34)cc1 | 2 | -4 | 0 | 16* | 10 | 4
CCC(C)NS(=O)(=O)c1ccc(S(=O)(=O)N2CCCC3(CCCCC3)C2)cc1 (stereo not given) | 36* | -22 | 3 | -5 | 11 | 0
CN1C(=O)c2cccc(NCCCN3C(=O)c4ccccc4C3=O)c2C1=O | -10 | 8 | 1 | -6 | -14 | -2
CC(C)(C)n1nnnc1C(c1cccs1)N(Cc1cccnc1)Cc1ccco1 (stereo not given) | 98* | -19 | 0 | -2 | -10 | 23
Cc1ccc(C(=O)NC(=S)Nc2ccc(CN3CCOCC3)cc2)cc1 | 2 | 0 | 5 | -4 | 2 | -4
CN1CCN(c2ccccc2NC(=O)c2ccccc2F)CC1 | -12 | 7 | 2 | -7 | -14 | 20
CCOC(=O)C1=CCN(S(=O)(=O)c2ccccc2C)C1c1ccc(Br)cc1 (stereo not given) | 8 | -5 | 2 | -1 | 7 | 14
CCc1nc2c(OCCOc3ccc(F)cc3)cccn2c1N(C)C(=O)c1ccc(C)cc1 | 30 | -28 | 1 | -10 | 11 | 3
CS(=O)(=O)N1CCc2cc(S(=O)(=O)Nc3ccc4c(c3)OCCO4)ccc21 | 33* | -24 | 15 | 3 | -1 | 3
CCCCNc1c(NC(C)=O)c(=O)oc2ccccc12 | -8 | 7 | 1 | -6 | -9 | 15
CCCc1cc(Nc2ccccc2OCC)n2ncnc2n1 | 1 | 8 | 0 | -6 | 28* | -7
COC(=O)Cn1nc(-c2ccc(C)cc2)c2ccccc2c1=O | -4 | 6 | -1 | -4 | -9 | 7
O=C(Cn1c(=O)n(-c2ccccc2)c(=O)c2sccc21)NCc1ccccc1 | -17 | 10 | 1 | -3 | -18 | 26
